Compounds without any hit were thinned out: in the full panel of roughly 79,000, 15% have a hit. Unmarked numbers belong to inactive results. Activity calls are given as the source filed them. Cut-off read from the data, not from the text of the source: active = growth inhibition above about 70%; inactive = the rest.

Assay [1] is described as follows: NCI Yeast Anticancer Drug Screen. Data for the rad50 strain (AID 155).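 Note: 0% = growth of vehicle-only cultures of the same strain.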 As to conditions: S. cerevisiae rad50 strain growth inhibition, hits give high values. The gist of the method:
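Cells are treated with compound, grown, and their growth is then scored against vehicle-only cultures of the same repair-deficient yeast strain.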

The nature of assay [2]: NCI Yeast Anticancer Drug Screen. Data for the mec2-1 strain (AID 157). As to conditions: S. cerevisiae mec2-1 strain, hits give high values. The gist of the method: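 Mutant yeast (mec2-1) grown with compound; growth inhibition relative to vehicle control reported.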
The nature of assay [3]: NCI Yeast Anticancer Drug Screen. Data for the sgs1 mgt1 strain (AID 161).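 Note: 0% = growth of cultures given vehicle only.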 As to conditions: S. cerevisiae sgs1 mgt1 strain, hits give high values. The gist of the method:
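Growth of a repair-deficient yeast mutant was monitored after compound treatment and expressed as inhibition relative to vehicle-treated cultures.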

Assay [4] in a line: NCI Yeast Anticancer Drug Screen. Data for the cln2 rad14 strain (AID 165).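 Note: 0% = growth equal to vehicle treated cultures.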 As to conditions: S. cerevisiae cln2 rad14 strain, hits give high values. The gist of the method: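 Readout is yeast growth inhibition versus vehicle-treated controls, using a strain with cln2 and rad14 alterations exposed to compound.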
Assay [5] in a line: NCI Yeast Anticancer Drug Screen. Data for the bub3 strain (AID 167). As to conditions: S. cerevisiae bub3 mutant strain, hits give high values. The gist of the method:
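Part of a panel of yeast mutants defective in DNA damage repair or cell cycle regulation. Each strain is grown with compound, and inhibition is calculated relative to solvent-treated cultures.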

Assay [6] is described as follows: NCI Yeast Anticancer Drug Screen. Data for the mlh1 rad18 strain (AID 175). As to conditions: S. cerevisiae mlh1 rad18 strain growth inhibition, hits give high values. The gist of the method:
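Genetically defined yeast (DNA repair-deficient) exposed to compounds; growth inhibition determined relative to vehicle.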

Where [7] appears, read: at 5.0 µM (retest, dose inferred, filed as 0.5).
Setting [8] is: at 50.0 µM (retest, dose inferred, filed as 5.0).

With `ONC(=Nc1ccccc1)c1ccccc1`, the growth inhibition in assay [1] (setting [7]) was -137%; in assay [1] (setting [8]), 73% (active); in assay [1] (at 50.0 µM), 95.4% (active); in assay [2] (setting [7]), -42%; in assay [2] (setting [8]), 47%; in assay [2] (at 50.0 µM) it was 98.3% (active). The growth inhibition in assay [3] (setting [7]) was -55%; in assay [3] (setting [8]), 78% (active); in assay [3] (at 50.0 µM), 96.3% (active); in assay [4] (setting [7]) it was -58%; in assay [4] (setting [8]), 86% (active); in assay [4] (at 50.0 µM), 96.6% (active). The growth inhibition in assay [5] (setting [7]) was -66%; in assay [5] (setting [8]) it was 35%; in assay [5] (at 50.0 µM), 95.2% (active); in assay [6] (setting [7]) it was -120%; in assay [6] (setting [8]) it was 75% (active); in assay [6] (at 50.0 µM), 97.9% (active).
Take `CN1c2ccccc2S(=O)(=O)n2c(CCc3ccccc3)nnc21`: the growth inhibition in assay [1] (setting [7]) is 1%; in assay [1] (setting [8]) it was 10%; in assay [1] (at 50.0 µM), 14.3%; in assay [2] (setting [7]) it was 5%; in assay [2] (setting [8]), 13%; in assay [2] (at 50.0 µM) it was -3%. The growth inhibition in assay [3] (setting [7]) was 10%; in assay [3] (setting [8]), 10%; in assay [3] (at 50.0 µM), -6.9%; in assay [4] (setting [7]), 17%; in assay [4] (setting [8]), 14%; in assay [4] (at 50.0 µM), 9.85%. In addition, the growth inhibition is 9% in assay [5] (setting [7]); 15% in assay [5] (setting [8]); -10.7% in assay [5] (at 50.0 µM); 10% in assay [6] (setting [7]); 17% in assay [6] (setting [8]); 32.5% in assay [6] (at 50.0 µM).
As to `CCC[CH2][Sn]([CH2]CCC)([O]C(=O)C(OC)c1ccccc1)[O]C(=O)C(OC)c1ccccc1` (configuration not stated), the growth inhibition in assay [1] (setting [7]) was 44%; in assay [1] (setting [8]), 97% (active); in assay [1] (at 50.0 µM) it was 89% (active); in assay [2] (setting [7]), 40%; in assay [2] (setting [8]), 96% (active); in assay [2] (at 50.0 µM), 88.3% (active). Besides, the growth inhibition in assay [3] (setting [7]) is 44%; in assay [3] (setting [8]), 96% (active); in assay [3] (at 50.0 µM) it was 84% (active); in assay [4] (setting [7]) it was 36%; in assay [4] (setting [8]) it was 96% (active); in assay [4] (at 50.0 µM), 88.8% (active). The growth inhibition is 77% (active) in assay [5] (setting [7]); 98% (active) in assay [5] (setting [8]); 92% (active) in assay [5] (at 50.0 µM); 57% in assay [6] (setting [7]); 98% (active) in assay [6] (setting [8]); 88.3% (active) in assay [6] (at 50.0 µM).
For `O=Nc1ccc(O)c(/C=N/O)c1`, the growth inhibition was 19% in assay [1] (setting [7]); 94% (active) in assay [1] (setting [8]); 87.3% (active) in assay [1] (at 50.0 µM); 11% in assay [2] (setting [7]); 96% (active) in assay [2] (setting [8]); 91% (active) in assay [2] (at 50.0 µM). Besides, the growth inhibition in assay [3] (setting [7]) is 6%; in assay [3] (setting [8]) it was 90% (active); in assay [3] (at 50.0 µM), 92.1% (active); in assay [4] (setting [7]) it was 24%; in assay [4] (setting [8]) it was 95% (active); in assay [4] (at 50.0 µM), 83.8% (active). Besides, the growth inhibition is 1% in assay [5] (setting [7]); 99% (active) in assay [5] (setting [8]); 90% (active) in assay [5] (at 50.0 µM); 1% in assay [6] (setting [7]); 97% (active) in assay [6] (setting [8]); 88.9% (active) in assay [6] (at 50.0 µM).
Turning to `Cc1cc2c(cc1O)CC[C@@H]1[C@@H]2CC[C@]2(C)[C@@H](O)CC[C@@H]12`, the growth inhibition was -29% in assay [1] (setting [7]); -27% in assay [1] (setting [8]); 38.5% in assay [1] (at 50.0 µM); -25% in assay [2] (setting [7]); -16% in assay [2] (setting [8]); 35.2% in assay [2] (at 50.0 µM). The growth inhibition in assay [3] (setting [7]) was -32%; in assay [3] (setting [8]), -32%; in assay [3] (at 50.0 µM) it was 68%; in assay [4] (setting [7]), -9%; in assay [4] (setting [8]) it was -17%; in assay [4] (at 50.0 µM), 50.2%. In addition, the growth inhibition in assay [5] (setting [7]) is -42%; in assay [5] (setting [8]), -29%; in assay [5] (at 50.0 µM), 37.5%; in assay [6] (setting [7]) it was -35%; in assay [6] (setting [8]) it was -22%; in assay [6] (at 50.0 µM), 50%.
For `COc1ccc(/C=C/Cc2cc3c(cc2O)OCO3)cc1`, the growth inhibition in assay [1] (setting [7]) is -15%; in assay [1] (setting [8]), 13%; in assay [1] (at 50.0 µM), -4.05%; in assay [2] (setting [7]), -2%; in assay [2] (setting [8]), -10%; in assay [2] (at 50.0 µM), -9.7%. In addition, the growth inhibition in assay [3] (setting [7]) was 12%; in assay [3] (setting [8]) it was 5%; in assay [3] (at 50.0 µM), 13.1%; in assay [4] (setting [7]) it was 3%; in assay [4] (setting [8]) it was -2%; in assay [4] (at 50.0 µM), 25.8%. The growth inhibition is -2% in assay [5] (setting [7]); 14% in assay [5] (setting [8]); 17.2% in assay [5] (at 50.0 µM); -6% in assay [6] (setting [7]); 1% in assay [6] (setting [8]); 0.85% in assay [6] (at 50.0 µM).
For `CCCCCCCCCCCC[S+](C)C`, the growth inhibition in assay [1] (setting [7]) is 31%; in assay [1] (setting [8]) it was 52%; in assay [1] (at 50.0 µM), 44.9%; in assay [2] (setting [7]) it was 23%; in assay [2] (setting [8]) it was 80% (active); in assay [2] (at 50.0 µM), 78.3% (active). The growth inhibition was 36% in assay [3] (setting [7]); 83% (active) in assay [3] (setting [8]); 89.5% (active) in assay [3] (at 50.0 µM); 17% in assay [4] (setting [7]); 26% in assay [4] (setting [8]); 41% in assay [4] (at 50.0 µM). The growth inhibition was 41% in assay [5] (setting [7]); 74% (active) in assay [5] (setting [8]); 90.2% (active) in assay [5] (at 50.0 µM); 30% in assay [6] (setting [7]); 76% (active) in assay [6] (setting [8]); 6.8% in assay [6] (at 50.0 µM).
Take `CCCCCCCCCCC(O)CN1CCN(c2cccc(Cl)c2)CC1` (configuration not stated): the growth inhibition was 95% (active) in assay [1] (setting [7]); 98% (active) in assay [1] (setting [8]); 98.9% (active) in assay [1] (at 50.0 µM); 99% (active) in assay [2] (setting [7]); 99% (active) in assay [2] (setting [8]); 98.7% (active) in assay [2] (at 50.0 µM). The growth inhibition in assay [3] (setting [7]) is 99% (active); in assay [3] (setting [8]) it was 99% (active); in assay [3] (at 50.0 µM), 99.2% (active); in assay [4] (setting [7]), 97% (active); in assay [4] (setting [8]), 98% (active); in assay [4] (at 50.0 µM) it was 97.2% (active). Besides, the growth inhibition in assay [5] (setting [7]) is 96% (active); in assay [5] (setting [8]) it was 99% (active); in assay [5] (at 50.0 µM), 90.3% (active); in assay [6] (setting [7]) it was 99% (active); in assay [6] (setting [8]) it was 99% (active); in assay [6] (at 50.0 µM), 99.2% (active).
As to `Nc1c(-c2ccc(C3=NCCN3)cc2)[nH]c2cc(C3=NCCN3)ccc12`, the growth inhibition was 2% in assay [1] (setting [7]); 89% (active) in assay [1] (setting [8]); 32.3% in assay [1] (at 50.0 µM); 1% in assay [2] (setting [7]); 89% (active) in assay [2] (setting [8]); -29% in assay [2] (at 50.0 µM). Besides, the growth inhibition is 14% in assay [3] (setting [7]); 92% (active) in assay [3] (setting [8]); 69.9% in assay [3] (at 50.0 µM); 13% in assay [4] (setting [7]); 83% (active) in assay [4] (setting [8]); 49.5% in assay [4] (at 50.0 µM). The growth inhibition in assay [5] (setting [7]) was 22%; in assay [5] (setting [8]), 94% (active); in assay [5] (at 50.0 µM), 74.1% (active); in assay [6] (setting [7]), 3%; in assay [6] (setting [8]), 90% (active); in assay [6] (at 50.0 µM), -46.2%.
